Assay outcomes deposited in PubChem BioAssay by Sanford-Burnham Center for Chemical Genomics.
Rows were chosen to be rich in hits. Some 0.71% of all compounds tested hit in one or more screens of this group.
iPSC survival up: enhancers of single-cell hiPSC survival, primary screen, ATPlite luminescence. 0.044% of 360,000 active. 100% = ROCK inhibitor wells, 0% = DMSO. survival enhancement, % at 20 µM; in the data active = survival enhancement above about 18%;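 also: cells exposed to compounds for 16 hours before the ATP read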
MIN6 prolif-1: inducers of MIN6 beta-cell proliferation, primary screen, ATP luminescence, uHTS; AID 2380, 2010; 0.29% of 330,000 active; proliferation, % at 10 µM; MIN6 cells proliferation, ATPlite luminescence, 48 h; cells starved in 0.2% serum; 100% = growth in 10% serum;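 active = compounds whose signal lies at least 3.5 SD above the mean of all wells on their plate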
TAG inh: inhibitors of triacylglycerol accumulation, primary screen, cell-based, uHTS, fluorescence, H9c2 | H9c2 cells, Nile Red lipid (TAG) fluorescence; cells loaded with 200 µM oleic acid | inhibition, % at 12.5 µM | 0.66% of 230,000 active | AID 651582, 2012;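 active = pattern-corrected inhibition of lipid staining of at least 50% with the nuclear-stain viability signal not falling by more than 50%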
MIN6 prolif-2: inducers of beta-cell proliferation in MIN6, confirmation, MIN6 cells, mouse | AID 463095, 2010 | 920 tested, under 10 active | proliferation increase, % at 50 µM | ATPlite luminescence, 48 h; cells kept in 0.2% serum; scaled between 0.2% and 10% serum | shares compounds with MIN6 prolif-1;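 active = proliferation increase above 40% at any of the four tested concentrations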
Each line names hits and unclear results; the compound was inactive in the other large screens (follow-up assays come after a bar, where shown).

Cc1ccc(C(=O)NCCN2C3=NC[C@H](Cc4ccc(O)cc4)N3C[C@H]2Cc2ccc(O)cc2)cc1Br	none
O[C@H]1C[C@H](c2ccc(Cl)cc2)N(CC2CCCCC2)C[C@@H]1n1cc(-c2ccc(F)cc2)nn1	none (no result: MIN6 prolif-1)
Cc1ccc(N=Nc2ccc(O)c3ncccc23)cc1C	none (no result: TAG inh)
COc1ccc(NC(=S)N(Cc2ccc(C(=O)O)cc2)Cc2ccc(OC)c(OC)c2)cc1	MIN6 prolif-1 9.2 | MIN6 prolif-2 inactive
CCN(CC)C(=O)CN1C(=O)C2CC=C(Cl)CC2C1=O (stereo unspecified)	MIN6 prolif-1 6.9 (no result: TAG inh) | MIN6 prolif-2 inactive
Cc1ccc(-n2c(SCC(=O)N3CCCc4ccccc43)nnc2-c2cccnc2)c(C)c1	none (no result: TAG inh)
CCN(CC)c1nc(C)nc2c1sc(=S)n2C	MIN6 prolif-1 8.0 | MIN6 prolif-2 inactive
Cc1[nH]c2ccccc2c1C(=O)NS(=O)(=O)Nc1ccc(F)cc1	MIN6 prolif-1 8.8 | MIN6 prolif-2 inactive
CC1(C(=O)Nc2cnc3ccccc3c2)CCN1Cc1cc2ccccc2o1 (stereo unspecified)	none (no result: MIN6 prolif-1)
Cn1nc(C(=O)NCc2ccc(F)cc2)cc1C(=O)NCc1ccc(F)cc1	none
Nc1ccc(S(=O)(=O)N2CCCc3ccccc32)cc1	MIN6 prolif-1 14 | MIN6 prolif-2 inactive
CCOC(=O)c1cnc(-n2nc(C)cc2C)nc1Oc1ccc(C(=O)OC)cc1	none
S=C(Nc1cccc(Cl)c1)N(CCCN1CCCC1)Cc1cccn1Cc1ccc(Cl)cc1	none
O=C(c1cc(Cl)cc(Cl)c1)N1CCC2CC1c1cc(N3CCCCC3)ccc12 (stereo unspecified)	none (no result: MIN6 prolif-1)
Cc1noc(C)c1C(=O)N(C)C[C@@H]1OCc2ccccc2-c2c(n(C)c3ccccc23)C(=O)N([C@H](C)CO)C[C@H]1C	none (no result: MIN6 prolif-1)
CC(C)C[C@H]1CN=C(Nc2ccccc2)N1CC1CCCC1	none
O=C(CSc1ccc2nnc(CCNC(=O)c3ccccc3)n2n1)NCCc1ccccc1	MIN6 prolif-1 10 | MIN6 prolif-2 inactive
CSc1ccc(OC2(C)CCN(Cc3ccc(OC(F)(F)F)cc3)C2)cc1 (stereo unspecified)	none (no result: MIN6 prolif-1)
Cc1ccc(C(=O)OCC(=O)Nc2ccccc2)cc1NC(=O)c1ccco1	none (no result: TAG inh)
O=C(c1ccc2c3c(cccc13)CC2)N1CCOCC1	MIN6 prolif-1 5.3 | MIN6 prolif-2 inactive
O=c1cc(CN(Cc2ccccc2)Cc2ccccc2)c2c(ccc3ccccc32)o1	none (no result: MIN6 prolif-1, TAG inh)
C[C@H](O)[C@@H]1C(=O)N2CCc3c([nH]c4ccccc34)[C@@H]2C[C@@H]1N(C)C(=O)c1cc(Cl)cc(Cl)c1	none (no result: MIN6 prolif-1, TAG inh)
CC(C)CNc1ncnc2c1ncn2[C@H]1CN(Cc2ccc(-c3ccccc3)cc2)C[C@@H](CO)O1	none (no result: MIN6 prolif-1)
O=C(Nc1ccc(F)cc1)c1ccccc1NS(=O)(=O)N1CCCC1	MIN6 prolif-1 8.5 | MIN6 prolif-2 inactive
Cn1c(N)c(C(=O)COC(=O)c2ccc(Br)o2)c(=O)n(C)c1=O	none (no result: TAG inh)
Cc1cc(NC(=O)CSc2c3c(nc4ccccc24)CCC3)no1	MIN6 prolif-1 16 | MIN6 prolif-2 inactive
CN(C)CC/C=C1\c2ccccc2Sc2ccc(Cl)cc21	none
CCOc1ccc(NS(=O)(=O)c2cccc(C(=O)N3CCN(C/C=C/c4ccccc4)CC3)c2)cc1	none (no result: MIN6 prolif-1)
COCC(=O)Nc1sc2c(c1C(=O)OC)CCCC2	MIN6 prolif-1 7.7 | MIN6 prolif-2 inactive
CCNc1nc(N)c(C(=C(C#N)C#N)c2ccccc2)s1	MIN6 prolif-1 7.3 | MIN6 prolif-2 inactive
COc1cc(CNC2CCCCCCC2)cc(Br)c1OCC#N	none (no result: TAG inh)
CN(C)CC/C=C1/c2ccc(F)cc2Sc2ccc(Cl)cc21	none
CCC(=O)N1CCC1(C)C(=O)Nc1ccccc1 (stereo unspecified)	none (no result: MIN6 prolif-1)
CCCc1nc(Cl)c(C#N)c2c1CCCC2	MIN6 prolif-1 9.0 | MIN6 prolif-2 inactive
CCOc1ccc(OCC(=O)Nc2cccc(S(=O)(=O)NC3=NCCC3)c2)cc1	none (no result: MIN6 prolif-1)
CCCC(OC(=O)CN1C(=O)COc2ccccc21)C(=O)NC1CCCC1 (stereo unspecified)	none (no result: TAG inh)
C[C@H](CO)N1C[C@H](C)[C@@H](CN(C)Cc2ccncc2)Oc2c(cccc2N(C)C)C1=O	none (no result: TAG inh)
CCOC(=O)C1CCN(C(=O)c2cc3c(-c4ccc(OC)c(OC)c4)nn(C)c3s2)CC1	MIN6 prolif-1 12 | MIN6 prolif-2 inactive
CCOc1ccc(-n2cnnn2)cc1S(=O)(=O)Nc1c(C)cccc1C	MIN6 prolif-1 6.1 (no result: TAG inh) | MIN6 prolif-2 inactive
